Screens (PubChem BioAssay)
RE007 growth inh = less growth of the S. pombe RE007 Vpr strain; S. pombe RE007 Vpr strain, BacTiter-Glo ATP luminescence, 24 h; Potency, µM (titrated, usually from 92.2 µM), for inactives: top-dose activity change, negative = less growth, most hits filed as inhibitors; 360,000 tested, 0.21% active; AID 651644; active = well fitted falling curve with a large enough effect; inconclusive = small, poorly fitted or top-dose-only effect; inactive = no such curve, though single readings can be large or run the other way; note: % is set by controls: 0 for no effect and ±100 for the full control effect; nearly all actives have a fitted effect of over 50% in size
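Fission yeast strain RE007, carrying one chromosomally integrated HIV-1 vpr copy, was seeded at OD 0.01 in PMG+AL medium with 23 nL pinned compound. After 24 h at 30 °C and 99% humidity, viability was read by BacTiter-Glo luminescence.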
NS1 function inh = inhibitors of influenza NS1 protein function; Potency, µM (doses to about 46.1 µM), inactives show at the top dose activity, positive = more growth; 270,000 tested, 0.4% active; AID 2326; calls by dose curve; note: actives are rising curves; nearly all actives have a fitted effect of over 50% in size
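Growth recovery, yeast-based: influenza A NS1 expressed in S. cerevisiae causes slow growth, and suppressors are detected by OD600. The parent strain without NS1 is used as positive control.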
TbPYK inhibitor = blocks Trypanosoma brucei pyruvate kinase; Q57TT1; TbPYK enzyme, Kinase-Glo Plus ATP luminescence, 45 min; Potency, µM (highest dose often 76.8 µM), for inactives: top-dose activity, negative = inhibition, hits mostly inhibitors; 410,000 tested, 0.12% active; note: % is set by controls: 0 for no effect and ±100 for the full control effect; nearly all actives have a fitted effect of over 50% in size
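TbPYK + substrate in 50 mM TEA pH 7.2, 100 mM KCl, 10 mM MgCl2, 0.05% BSA, 0.01% Tween-20; cpd pinned; ADP 130 uM final; 45 min RT; Kinase-Glo Plus 10 min; luminescence endpoint.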
LmPK inh = blocks Leishmania mexicana pyruvate kinase activity; AID 1721; purified LmPK, Kinase-Glo ATP luminescence, 1 h; Potency, µM (doses to about 57.5 µM), without a hit: at the top dose activity change, negative = inhibition, usual class: inhibitors; 290,000 tested, 0.37% active; note: % is set by controls: 0 for no effect and ±100 for the full control effect
Target sequence (Q27686 whole entry, looked up): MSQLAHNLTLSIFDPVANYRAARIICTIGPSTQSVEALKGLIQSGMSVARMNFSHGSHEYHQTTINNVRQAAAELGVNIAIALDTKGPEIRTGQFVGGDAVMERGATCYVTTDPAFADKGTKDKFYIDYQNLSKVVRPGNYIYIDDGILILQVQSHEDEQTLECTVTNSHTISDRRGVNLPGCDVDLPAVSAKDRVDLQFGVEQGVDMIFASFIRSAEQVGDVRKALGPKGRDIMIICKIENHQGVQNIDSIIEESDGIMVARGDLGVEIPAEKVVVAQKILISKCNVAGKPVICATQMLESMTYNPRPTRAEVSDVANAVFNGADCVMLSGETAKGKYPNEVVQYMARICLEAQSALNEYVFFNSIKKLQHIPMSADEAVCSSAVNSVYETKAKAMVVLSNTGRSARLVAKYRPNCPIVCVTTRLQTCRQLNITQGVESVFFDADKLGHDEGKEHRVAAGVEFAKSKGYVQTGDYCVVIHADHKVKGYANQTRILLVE
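0.1 nM LmPK, 0.5 mM PEP, 0.1 mM ADP; 50 mM imidazole pH 7.2, 7 mM MgCl2, 50 mM KCl; 1 h RT. Kinase-Glo luminescence readout, normalized to no-enzyme (full inhibition) and uninhibited wells.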
* hit, by the source's call; i = inactive; ? = inconclusive; . = no result given; [ ] = another dose, or the depositor's remark. Compounds with a hit are over-represented: about 0.77% of the library has one in this group of screens. Unless noted, calls come from the whole dose curve; as a rule, active = well fitted curve in the direction sought with a large enough effect; inconclusive = small, poorly fitted or top-dose-only effect, or another doubt; inactive = no such curve, though single readings can be large; an effect the other way counts as inactive or inconclusive. Potency is the fitted concentration of half-maximal effect.

SMILES | RE007 growth inh | NS1 function inh | TbPYK inhibitor | LmPK inh
CCN(CC)CCOC(=O)c1ccc(NC(=O)c2nn(-c3ccc(C)cc3)c(=O)c3c2c2ccccc2n3C)cc1 | . | . | 3% | .
COc1ccc(-n2sc3ccccc3c2=O)cc1 | -87% | . | 11µM* | .
Cc1cc(N2C(=O)C(O)=C(C(=O)c3cc4ccccc4o3)C2c2cccs2)no1 (stereo unspecified) | -8% | -1% | -6% | 1%
Cc1ccccc1-n1c(-c2ccoc2C)n[nH]c1=S | -1% | 7% | ? | 28µM*
COc1ccc(-n2sc3ccc(F)cc3c2=O)cc1 | 10µM* | . | ? | .
Oc1[nH]c2ccc(Br)cc2c1N=NC(=S)N1CCOCC1 | 13% | -37% | ? | 22µM*
CCOc1ccc(NC(=O)Nc2cccnc2)cc1 | ? | -2% | -7% | 25µM*
CCOc1ccc(-n2c(CCc3ccccc3)n[nH]c2=S)cc1 | 13% | 5% | 3.2µM* | ?
O=C(CCN1CCCCC1)c1ccc2c(c1)OCCO2 | i | -81% | 2% | 5%
Cc1ccc(N(CC(C)C)S(=O)(=O)c2nnc(NC(=O)c3cccs3)s2)cc1 | . | . | -4% | .
Cc1cc(C)cc(NC(=S)N=Nc2c(O)n(C)c3ccc(S(=O)(=O)N4CCOCC4)cc23)c1 | 24% | 12% | -4% | 4%
COc1ccc(NC2=CC(=O)CC(c3ccccc3)C2)cc1 (stereo unspecified) | -1% | 5% | -4% | -1%
N#Cc1cccc(NC(=O)N2CC[C@@]3(CCCN(C(=O)c4cccc(F)c4)C3)C2)c1 | . | . | 2% | .
C[N+]1(C)[C@@H]2CC(OC(=O)[C@@H](CO)c3ccccc3)C[C@@H]1[C@H]1O[C@H]12 (stereo partly specified) | . | -3% | 6% | .
O=c1c2c3c(sc2nc2n1CCCC2)CCCC3 | 28µM* | -30% | -3% | -7%
Cc1cc(N2CCOCC2)ccc1/C=C\[N+](=O)[O-] | 7.9µM* | -77% | -22% | -11%
COC(=O)c1ccccc1C(=O)c1ccc(OCCN2CCCCC2)cc1 | . | . | 3% | .
CC(=O)OC1C(=O)OCC23CCC4(C)OC4C2OC2CC(OC(=O)C=CC=CC(=O)OCCC1C)C3(C)C21CO1 (stereo unspecified) | 5.6µM* | . | 0% | .
Cc1ccccc1NC(=O)c1ccccc1-c1ccccc1 | 4% | -21% | -3% | -7%
O=C(Cc1ccccc1)NN=C1CCCC1 | -5% | . | -6% | .
Cc1ccc2c(Sc3ccccc3)c(C(=O)NCc3ccccc3F)[nH]c2c1 | . | . | -2% | .
Cc1ccc(NS(=O)(=O)c2ccc(-c3coc(C)n3)cc2)c(Br)c1 | 25% | ? | 3% | 7%
Cc1ccccc1NC(=S)NNC(=O)c1cccnc1 | -5% | 19% | 4.5µM* | 18µM*
Cc1cc(C)c2c(=O)n(CC(=O)Nc3ccc(Cl)cc3)sc2n1 | -5% | -107% | ? | -22%
O=c1c2cc([N+](=O)[O-])ccc2sn1-c1ccccc1 | 5.6µM* | . | 4.5µM* | .
SMILES | RE007 growth inh | NS1 function inh | TbPYK inhibitor | LmPK inh
COc1cc(/C=N/NC(=O)c2ccncc2)ccc1OCCN1CCCCC1 | -5% | 0% | 1% | 1%
O=C(N=Nc1c(O)[nH]c2ccccc12)c1ccco1 | -26% | -33% | 8% | 25µM*
O=C(CCN1CCN(c2ccccc2F)CC1)c1ccc(Br)cc1 | 32µM* | -95% | -14% | -7%
COc1ccc(NC(=O)C2CCC(CNS(=O)(=O)c3cccc4nsnc34)CC2)cc1OC (stereo unspecified) | . | . | 2% | .
COc1ccc([C@]23Cc4ccccc4C(O2)C2=C(O3)C(=O)c3ccccc3C2=O)cc1 | . | 23% | . | 0%[11.5 µM]
Cn1c(Cl)nc2ccccc21 | 4% | 8% | 1% | -3%
Cc1cc(N)n(Cc2ccc(Cl)cc2)n1 | 4% | 4% | 3% | -9%
COc1cc2c(cc1OC)C(c1ccc(-c3ccc(Cl)c(Cl)c3)o1)=NCC2 | 32µM* | -69% | -28% | 13µM*
CCc1ccc2oc(-c3ccc(NC(C)=O)cc3)nc2c1 | 5.6µM* | -67% | 0% | -1%
CC(C)C[C@H](NC(=O)c1nc[nH]c1C(=O)NCc1ccccc1)C(=O)OC(C)(C)C | 3% | 7% | -7% | 1%
O=C(Cn1c(=O)n(CCc2c[nH]c3ccccc23)c(=O)c2cccnc21)Nc1ccccc1F | 14% | 20% | 0% | -6%
N/C(=N\OC(=O)c1ccc2c(c1)OCO2)c1cccc(Br)c1 | -24% | -68% | -30% | 13µM*
CCOC(=O)c1c(N)sc(C(=O)Nc2ccc3c(c2)OCO3)c1C | ? | -43% | -20% | 5µM*
